# Measured values as given in PubChem BioAssay.
# Several values for one entry are separate records, joined by “and”; a condition that tells them apart may be missing. Equal values may be shown once. Inconclusive results are not listed. For some assays here: Potency and affinity values are given separately. Some compounds were tested as several samples or in several runs, with calls that do not always agree. Activity calls are given as the source filed them. Unless noted, how the calls were made is not given here.
# What was measured:
# [1] = test system: Aerobactin synthetase IucA (Klebsiella pneumoniae hvKP1); assay: IucA enzyme inhibition, primary screen, biochemical, Spectrum library (AID 1346200); conditions: malachite green pyrophosphate, A620, at 8 µM, stronger effect = lower value;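 further: 100% = wells without compound and 0% = wells lacking enzyme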
# [2] = test system: Aerobactin synthetase IucA (Klebsiella pneumoniae, hypervirulent); assay: biochemical IucA inhibition screen of LOPAC library by absorbance (AID 1346212); conditions: IucA enzyme assay, absorbance (OD) readout; stronger effect = lower value;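 tested at 8 µM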;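 further: 100% = no compound wells and 0% = no enzyme wells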
# [3] = compounds altering circadian rhythm period length – cell-based, LOPAC library, luminescence reporter (AID 2774); conditions: circadian reporter cells, at 7 µM, actives lie on both sides;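 further: values are relative to mean of DMSO wells on each plate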
# [4] = test system: Hepatitis C virus NS3 helicase; assay: blockers of NS3h binding to ssDNA – biochemical, fluorescence polarization, LOPAC1280 library, primary screen (AID 687035; in the data active means inhibition above about 37%); conditions: Purified HCV NS3 helicase, Cy5-dT15 ssDNA binding fluorescence polarization; stronger effect = higher value; concentration not given here
# [5] = compounds altering Cy5-DNA-NS3h complex signal – biochemical, LOPAC1280, artefact control for HCV NS3 helicase inhibitor project (AID 687037); conditions: Cy5-DNA-NS3h complex fluorescence interference counterscreen
# [6] = viability loss with induced miR-34 in A549 – imaging, A549 dox-inducible miR-34, nuclei and caspase counts, primary screen (AID 1347080;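 active means compounds whose cell count with miR-34 switched on is under 0.7 times the count with it off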); conditions: A549 miR-34 inducible, Hoechst nuclei count, 48 h
# [7] = galactose survival enhancers in mitochondrial complex I cybrids – cell-based, galactose medium, ATP luminescence, primary screen (AID 1645843;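 active means z-score of at least 1.8 in each of two replicates, scored against plate mean and spread of sample wells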;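 further: positive z means more ATP and so rescue of galactose-driven cybrid death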); conditions: complex I mutant cybrid cells, 72 h, stronger effect = higher value
# [8] = P. berghei load reduction in hepatocytes – cell-based, HepG2, luciferase luminescence, HepG2 viability, primary screen (AID 624349; in the data active means parasite load remaining mostly below about 12%, no sharp cut-off; inactive means mostly above about 10%;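 further: 100% = mean of DMSO negative control wells on the same plate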); conditions: P. berghei liver stage in HepG2, luciferase luminescence, concentration not given here; parasite load remaining: stronger effect = lower value; viability: measured here: HepG2 viability without parasites
# [9] = target: Mitogen-activated protein kinase 7 (Homo sapiens) (UniProt Q13164); assay: Gal4-ERK5 driven luciferase induction – cell-based, HTS, primary screen (AID 1508626;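 active means luciferase signal above three times the same-plate solvent-only control wells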;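 further: luciferase driven by Gal4-ERK5 fusion binding five Gal4 sites before minimal TATA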); conditions: HeLa Gal4-ERK5 transactivation, 18 h, at 5 µM, stronger effect = higher value
# Sequence of Mitogen-activated protein kinase 7 (Homo sapiens) (Q13164 whole entry, looked up, the tested form may be a part): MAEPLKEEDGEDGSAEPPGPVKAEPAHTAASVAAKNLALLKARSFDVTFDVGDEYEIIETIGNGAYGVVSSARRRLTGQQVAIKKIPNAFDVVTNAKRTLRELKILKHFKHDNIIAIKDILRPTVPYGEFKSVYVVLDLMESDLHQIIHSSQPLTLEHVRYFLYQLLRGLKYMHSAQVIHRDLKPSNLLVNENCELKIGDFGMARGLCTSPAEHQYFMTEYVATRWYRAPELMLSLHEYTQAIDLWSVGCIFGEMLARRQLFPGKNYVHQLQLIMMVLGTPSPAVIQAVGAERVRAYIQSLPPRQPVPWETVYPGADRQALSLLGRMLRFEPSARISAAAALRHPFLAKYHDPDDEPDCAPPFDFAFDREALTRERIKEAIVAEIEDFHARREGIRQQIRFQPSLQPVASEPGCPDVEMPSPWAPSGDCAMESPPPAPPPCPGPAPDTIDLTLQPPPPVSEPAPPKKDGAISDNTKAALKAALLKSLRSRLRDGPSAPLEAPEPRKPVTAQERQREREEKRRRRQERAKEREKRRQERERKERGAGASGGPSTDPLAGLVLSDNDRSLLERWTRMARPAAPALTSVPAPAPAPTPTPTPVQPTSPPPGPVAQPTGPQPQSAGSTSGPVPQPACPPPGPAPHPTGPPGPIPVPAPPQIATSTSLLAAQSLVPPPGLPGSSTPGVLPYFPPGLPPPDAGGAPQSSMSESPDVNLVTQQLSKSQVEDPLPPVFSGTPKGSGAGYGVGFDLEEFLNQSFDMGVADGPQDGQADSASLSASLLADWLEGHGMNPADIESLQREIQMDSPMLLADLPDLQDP
# [10] = target: ATP-dependent translocase ABCB1 (Homo sapiens) (UniProt P08183); assay: P-glycoprotein substrate transport blockade – cell-based (AID 377; in the data active means fluorescence slope change above about 50%); conditions: MDR1-expressing cells, fluorescent substrate accumulation slope; stronger effect = higher value; concentration not given here
# Sequence of ATP-dependent translocase ABCB1 (Homo sapiens) (P08183 whole entry, looked up): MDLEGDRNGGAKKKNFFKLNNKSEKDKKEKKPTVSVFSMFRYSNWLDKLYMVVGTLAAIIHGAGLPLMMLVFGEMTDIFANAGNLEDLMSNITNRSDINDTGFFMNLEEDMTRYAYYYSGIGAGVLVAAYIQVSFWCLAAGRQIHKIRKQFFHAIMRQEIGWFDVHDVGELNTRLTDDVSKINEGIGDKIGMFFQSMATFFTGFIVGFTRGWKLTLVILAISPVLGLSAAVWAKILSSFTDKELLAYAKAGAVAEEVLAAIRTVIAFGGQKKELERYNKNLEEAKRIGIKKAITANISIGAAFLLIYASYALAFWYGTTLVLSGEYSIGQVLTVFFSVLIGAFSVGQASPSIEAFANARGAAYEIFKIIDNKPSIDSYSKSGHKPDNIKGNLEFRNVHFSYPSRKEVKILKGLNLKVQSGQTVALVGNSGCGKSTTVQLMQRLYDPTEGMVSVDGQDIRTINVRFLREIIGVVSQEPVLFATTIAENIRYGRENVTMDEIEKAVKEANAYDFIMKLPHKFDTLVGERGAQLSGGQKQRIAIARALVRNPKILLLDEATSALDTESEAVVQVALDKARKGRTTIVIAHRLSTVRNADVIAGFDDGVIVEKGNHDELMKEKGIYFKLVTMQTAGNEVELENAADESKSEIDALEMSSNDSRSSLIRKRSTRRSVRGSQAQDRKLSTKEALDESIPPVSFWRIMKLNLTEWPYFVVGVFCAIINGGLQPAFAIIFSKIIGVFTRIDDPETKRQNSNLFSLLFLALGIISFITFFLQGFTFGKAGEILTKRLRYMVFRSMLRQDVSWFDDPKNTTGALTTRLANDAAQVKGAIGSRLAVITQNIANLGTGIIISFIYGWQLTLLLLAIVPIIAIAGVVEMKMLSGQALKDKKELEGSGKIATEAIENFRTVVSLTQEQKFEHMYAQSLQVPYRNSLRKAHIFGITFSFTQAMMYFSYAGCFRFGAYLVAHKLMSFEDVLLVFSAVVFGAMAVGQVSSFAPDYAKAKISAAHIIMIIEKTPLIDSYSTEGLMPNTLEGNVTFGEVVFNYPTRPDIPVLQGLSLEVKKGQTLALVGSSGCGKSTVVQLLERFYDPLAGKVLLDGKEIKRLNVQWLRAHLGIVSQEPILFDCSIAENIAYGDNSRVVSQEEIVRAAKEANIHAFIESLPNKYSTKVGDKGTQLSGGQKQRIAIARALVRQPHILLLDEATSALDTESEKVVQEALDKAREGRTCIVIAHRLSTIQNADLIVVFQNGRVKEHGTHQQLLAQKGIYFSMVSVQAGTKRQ
# [11] = blockers of polyQ-driven CASP3 activation – cell-based (AID 1583); conditions: polyglutamine-induced caspase-3 activation, cell assay; stronger effect = higher value;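 tested at 10 µM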
# [12] = yeast 75Q aggregation reduction – 75Q-TubU reporter (AID 1593); conditions: Yeast 75Q polyglutamine aggregation reporter
# [13] = restoration of touch response, mutant HTT neurons – whole organism, C. elegans mechanosensory neurons, N-terminal huntingtin (AID 1599); conditions: C. elegans polyQ-huntingtin mechanosensory neurons, stronger effect = higher value
# [14] = blockers of cytochrome c efflux from mitochondria – biochemical, purified mitochondria (AID 1603); conditions: stronger effect = lower value;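 further: mouse liver mitochondria challenged with calcium chloride; signal normalized to the plate average as 100%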
# [15] = polyglutamine aggregate formation blockers (AID 1604); conditions: polyglutamine-induced protein aggregation inhibition assay; stronger effect = higher value; tested at 2.5 µM
# [16] = glutamate transport activators, MN-1 cells, MN-1 cell line (AID 1612); conditions: MN-1 motor neuron cells, stronger effect = higher value;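 further: tested at 1 µM final; 0% = mean of DMSO vehicle wells on each plate; positive means more glutamate uptake than control and negative means less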
# [17] = GFP-Q80 aggregate reduction, neuronal-like cells, cell-based, NGF-treated PC12, GFPQ80 (AID 1614); conditions: PC12 NGF-treated GFP-polyQ80 inclusion reduction;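 further: lower means fewer inclusions and 0 means no inclusions at all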
# [18] = 75Q-TubH aggregate inhibition, S. cerevisiae, yeast (AID 1616); conditions: S. cerevisiae 75Q-TubH polyglutamine aggregation suppression; stronger effect = higher value
# [19] = compounds altering viability of human ES cells (AID 493140); conditions: human embryonic stem cell survival screen; stronger effect = higher value;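 further: cells exposed to compounds for four days before counting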
# [20] = measured here: relative caspase fold change +Dox/-Dox
# [21] = measured here: total cells with miR-34 induction, stronger effect = lower value
# [22] = measured here: total cells without miR-34 induction
structure (smiles),measurement,setting,value
O=c1c(O)c(-c2ccc(O)cc2O)oc2cc(O)cc(O)c12,activity remaining,[1],96.8% (inactive)
same,remaining activity,[2],122% (inactive)
CCN(CC)C(=S)SSC(=S)N(CC)CC,activity remaining,[1],90.4% (inactive)
same,remaining activity,[2],89.3% (inactive)
CC(N)C(=O)OC(C)(C)Cc1ccc(Cl)cc1 (stereo not given),period change,[3],-0.005 h (inactive)
same,inhibition,[4],-4% (inactive)
same,fluorescence ratio (interference),[5],1 (inactive)
same,activity remaining,[1],86.1% (inactive)
same,remaining activity,[2],119% (inactive)
same,fold change,[6]; stronger effect = lower value,1.02 (inactive)
same,fold change,[6]; [20],1.79
same,cell count,[6]; [21],10500
same,cell count,[6]; [22],10300
same,z-score,[7],-0.85 (inactive)
CC[C@@H]1Cc2cc(O)ccc2C2=C1c1ccc(O)cc1C[C@H]2CC,remaining activity,[2],89.7% (inactive)
CNC(Cc1c[nH]c2ccccc12)C(=O)O (stereo not given),parasite load remaining,[8],105% (inactive)
same,viability,[8],73.8%
same,activity remaining,[1],108% (inactive)
same,luciferase signal,[9],36 AU (inactive)
O=C1OCCN1/N=C/c1ccc([N+](=O)[O-])o1,parasite load remaining,[8],1.08% (active) and 4.96% (inactive)
same,viability,[8],58.1% and 96.5%
same,activity remaining,[1],104% (inactive)
same,fold change,"[6]; stronger effect = lower value, cell number ratio, induced over uninduced",0.857 (inactive)
same,fold change,[6]; [20],1.85
same,cell count,[6]; [21],9350
same,cell count,[6]; [22],10900
C=C1C2CC[C@H]3[C@]4(C)C[C@H](OC5OC(CO)C(OS(=O)(=O)O)C(OS(=O)(=O)O)C5OC(=O)CC(C)C)C[C@@H](C(=O)O)[C@H]4CC[C@]3(C2)[C@H]1O (stereo not given in full),fluorescence slope change,[10],23.6% (inactive)
same,inhibition,[11],13.1%
same,score,[12],1.67
same,rescue above control,[13],-8.48
same,cytochrome c release ratio,[14],1.3
same,inhibition of aggregation,[15],74.7%
same,glutamate uptake change,[16],4.94%
same,inclusion score,[17],2
same,aggregation suppression score,[18],1.68
same,survival,[19],8.25 (inactive)
same,activity remaining,[1],102% (inactive)
same,luciferase signal,[9],160 AU (inactive)
CC12CCCCC1(Br)[N+](=O)N2[O-] (stereo not given),activity remaining,[1],108% (inactive)
same,luciferase signal,[9],64 AU (inactive)
O=C1CC2OCC=C3CN4CC[C@]56c7ccccc7N1C5[C@H]2[C@H]3CC46 (stereo not given in full),inhibition,[11],-12.5%
same,score,[12],1.28
same,rescue above control,[13],-0.21
same,cytochrome c release ratio,[14],1
same,inhibition of aggregation,[15],70.4%
same,glutamate uptake change,[16],-17.6%
same,inclusion score,[17],1
same,aggregation suppression score,[18],0.688
same,parasite load remaining,[8],113% (inactive) and 54.7% (inactive)
same,viability,[8],71.9% and 95.5%
same,activity remaining,[1],121% (inactive)
same,fold change,[6]; stronger effect = lower value,0.917 (inactive)
same,fold change,[6]; [20],1.82
same,cell count,[6]; [21],11700
same,cell count,[6]; [22],12700
C[C@H]1O[C@@H](O[C@H]2[C@@H](O)C[C@H](O[C@H]3[C@@H](O)C[C@H](O[C@H]4CC[C@]5(C)C6CC[C@]7(C)[C@@H](C8=CC(=O)OC8)CC[C@]7(O)C6CC[C@@H]5C4)O[C@@H]3C)O[C@@H]2C)C[C@H](O)[C@@H]1O (stereo not given in full),score,[12],1.05
same,rescue above control,[13],-1.72
same,cytochrome c release ratio,[14],1.31
same,inhibition of aggregation,[15],76%
same,glutamate uptake change,[16],5.63%
same,inclusion score,[17],2
same,aggregation suppression score,[18],0.858
same,activity remaining,[1],121% (inactive)
O=C(O)Cc1ccc(O)c(O)c1,remaining activity,[2],107% (inactive)
O=C(O)P(=O)(O)O,fluorescence slope change,[10],95.2% (active)
same,activity remaining,[1],112% (inactive)
C[C@@H]1CC[C@H]2[C@@H](C)C(=O)O[C@@H]3OC4(C)CC[C@@H]1[C@]32OO4,inhibition,[11],18.8%
same,score,[12],0.49
same,rescue above control,[13],21.4
same,cytochrome c release ratio,[14],1.15
same,inhibition of aggregation,[15],79.2%
same,glutamate uptake change,[16],20.6%
same,inclusion score,[17],2
same,aggregation suppression score,[18],0.15
same,survival,[19],4.67 (inactive)
same,parasite load remaining,[8],71.2% (inactive)
same,viability,[8],72.2%
same,activity remaining,[1],86.3% (inactive)
CC1CCN(CC[C@H]2CCCN2S(=O)(=O)c2cccc(O)c2)CC1,remaining activity,[2],125% (inactive)
COc1nc(C)nc(Cl)c1NC1=NCCN1,remaining activity,[2],119% (inactive)
CN(C)CCCO[C@@H]1[C@H]2OC(C)(C)O[C@H]2O[C@@H]1[C@H](O)CO,remaining activity,[2],113% (inactive)
O=C(O)CCC/C=C\C[C@@H]1[C@@H](/C=C/[C@H](O)C2Cc3ccccc3C2)[C@@H](F)C[C@@H]1O,remaining activity,[2],97.7% (inactive)
CC[C@]12CCCN3CCc4c(n(c5ccccc45)[C@](O)(C(=O)OC)C1)[C@@H]32,survival,[19],6.25 (inactive)
same,activity remaining,[1],115% (inactive)
COc1ccc2c(c1)[C@]13CCCC[C@H]1[C@H](C2)N(C)CC3,inhibition,[11],-11.5%
same,score,[12],1.32
same,rescue above control,[13],-2.69
same,cytochrome c release ratio,[14],0.98
same,inhibition of aggregation,[15],78.2%
same,glutamate uptake change,[16],6.18%
same,inclusion score,[17],2
same,aggregation suppression score,[18],1.29
same,parasite load remaining,[8],84.3% (inactive)
same,viability,[8],71.2%
same,activity remaining,[1],115% (inactive)
